Laboratory results taken from PubChem BioAssay AID463173 (ICCB-Longwood Screening Facility, Harvard Medical School, 2010).
Screen size: about 52,000 compounds; about 4,300 (8.3%) were called active. The sample holds actives, similar compounds and a random draw of the others, so the mix is not that of the screen. Values without a mark were called inactive. No stated cut-off is given here; in the data, active means survival mostly below about 52% (no sharp cut-off); inactive means mostly above about 56%.

system: DeltatarO mutant; assay: S. aureus survival, RN4220 and DeltatarO strains – OD600, teichoic acid synthesis inhibitors, primary screen (AID 463173); conditions: S. aureus RN4220 wild type/DeltatarO growth, OD600, 18 h, active compounds read low, concentration not given here

SMILES | survival
CCOc1ccc(CN2C(=O)c3ccccc3Sc3ccc(C(=O)N4CCC5(CC4)OCCO5)cc32)cc1 | 74%
Cc1ccc(Cl)cc1NC(=O)N(Cc1ccc2c(c1)OCO2)C1CCN(Cc2ccccc2)CC1 | 55%
CCc1nc2ccccc2c(=O)n1-c1cccc(OC)c1 | 91%
CN(C)c1ccc(NC(=O)c2sc3nc4c(cc3c2N)N2CCC4CC2)cc1 | 146%
Cc1c(C(c2ccc(Br)cc2)c2c(O)c3ccccc3oc2=O)c(=O)n(-c2ccccc2)n1C (stereo not given) | 49% (active)
O=C(CN1C(=O)CN=C(c2ccccc2)c2ccccc21)Nc1cccc(C(F)(F)F)c1 | 57%
CC1CN2CCC3=C(CCCC3)C2(C)C1 (stereo not given) | 77%
COc1ccc(NC(=O)CN2C(=O)C(C)N=C(c3ccccc3)c3ccccc32)cc1OC (stereo not given) | 116%
O=C1NC(=O)C(=Cc2ccc(N3CCOCC3)cc2)C(=O)N1 | 80%
CCOc1ccc2nc(NC(=O)c3cccn(Cc4ccccc4)c3=O)sc2c1 | 94%
Cc1ccc(NC(=O)Cn2cc(C(=O)c3ccccc3)c3ccccc32)cc1 | 122%
CN1CCN(C(=O)COc2cccc3ccccc23)CC1 | 98%
CC(N)Cc1cn(Cc2ccccc2)c2ccccc12 (stereo not given) | 112%
O=S1(=O)N(Cc2ccccc2Cl)CCCN1Cc1ccccc1Cl | 10% (active)
CCCCCn1c(=O)c(C(=O)Nc2ccccc2S(N)(=O)=O)c(O)c2ccccc21 | 0% (active)
COc1cc2[nH]c(=O)n(-c3ccc(C)cc3)c(=O)c2cc1OC | 94%
C=C1N2CCC(CC2)C1(O)c1ccc(C)cc1 (stereo not given) | 44% (active)
CCOc1ccccc1CN(CCc1ccc2c(c1)OCO2)Cc1ccc(CC)cc1 | 111%
CC(C)OC12Oc3ccccc3C=C1N1CCC2CC1 (stereo not given) | 80%
CN1C2CCC1CC(OC(=O)C1(c3ccccc3)CCCC1)C2 (stereo not given) | 116%
Cc1ccc(Cn2cccc(C(=O)Nc3cc([N+](=O)[O-])ccc3C)c2=O)cc1 | 82%
COc1ccccc1C1SCC(=O)Nc2c1c(C)nn2-c1cccc(C)c1 (stereo not given) | -1% (active)
O=C1NC(=S)NC(=O)C1C1CCCCC1 | 74%
CCN1CCN(C(=O)COc2ccc(S(=O)(=O)N(C)Cc3ccccc3)cc2)CC1 | 87%

SMILES | survival
COc1ccc(OC)c(C(c2c(O)c3ccccc3oc2=O)c2c(C)n(C)n(-c3ccccc3)c2=O)c1 (stereo not given) | 56%
O=C1CC(=O)N(c2ccccc2)C(=O)N1c1ccccc1 | 90%
COc1ccccc1CNCCc1ccccc1 | 95%
Nc1c(C(=O)Nc2ccc(F)c(Cl)c2)sc2nc3c(cc12)N1CCC3CC1 | 65%
COc1cc(/C=C/c2nc3ccccc3c(=O)n2-c2ccc(Br)c(C)c2)ccc1O | 71%
COc1cccc(-n2c(/C=C/c3ccccc3O)nc3ccccc3c2=O)c1 | 4% (active)
CCc1ccc(-n2nc(C)c3c2NC(=O)CSC3c2ccccc2C)cc1 (stereo not given) | 57%
O=C(Nc1ccon1)c1cccn(Cc2cccc([N+](=O)[O-])c2)c1=O | 102%
N#CC(C#N)=Cc1sc2ccccc2c1Cl | 93%
O=C(COc1ccc(Br)cc1)Nc1ccc(Cl)cc1C(=O)c1ccccc1 | 83%
CC1(C)CC(NC(=O)CN2CCCC2=O)CC(C)(C)N1 | 79%
CSc1ncc(C(=O)Nc2ccc(Cl)cc2C(=O)c2ccccc2)c(C)n1 | 98%
CCc1ccc(-n2nc(C)c3c2NC(=O)CSC3c2ccc(C(=O)OC)cc2)cc1 (stereo not given) | 64%
Cc1ccc(OCC(=O)Nc2ccc(Cl)cc2C(=O)c2ccccc2)cc1C | 69%
O=S1(=O)N(Cc2ccccc2)CCCN1Cc1ccc(F)cc1Cl | 87%
O=C(c1ccc2c(c1)N(Cc1ccc(F)cc1Cl)C(=O)c1ccccc1S2)N1CCC2(CC1)OCCO2 | 101%
Cc1ccc(OCC(=O)N2CCN(Cc3ccc(F)cc3)CC2)cc1 | 156%
COc1ccc2c(c1OC)C(=O)OC2C1c2cc3c(cc2CCN1C)OCO3 (stereo not given) | 69%
CCc1cccc(NC(=O)CN2C(=O)CN=C(c3ccccc3F)c3cc(Cl)ccc32)c1 | 94%
Cc1ccc(NC(=O)N(Cc2ccc3c(c2)OCO3)C2CCN(Cc3ccccc3)CC2)cc1Cl | 128%
O=C(Nc1ccc2c(c1)OCCO2)c1cccn(Cc2cccc([N+](=O)[O-])c2)c1=O | 94%
CN1CCN(c2oc(-c3ccc(COc4ccccc4)o3)nc2C#N)CC1 | 41% (active)
CCCCc1nc2ccccc2c(=O)n1-c1cccc(OC)c1 | 119%
CCCC12CN3CC(CCC)(CN(C1)C3c1ccccn1)C2=O (stereo not given) | 84%

SMILES | survival
Cc1c(C(c2ccc(O)cc2)c2c(O)c3ccccc3oc2=O)c(=O)n(-c2ccccc2)n1C (stereo not given) | 47% (active)
O=C(CNC1CCCCC1)N1CCC2(CC1)OCCO2 | 116%
Cc1ccc(-n2c(/C=C/c3ccccc3)nc3ccccc3c2=O)cc1Cl | 68%
Cc1nnc(NC(=O)c2cccn(Cc3ccccc3F)c2=O)s1 | 94%
COc1ccc(C(=O)Nc2ccc(Cl)cc2C(=O)c2ccccc2)c(OC)c1 | 2% (active)
N#Cc1cc2c(nc1SCC(=O)Nc1cccc(C(F)(F)F)c1)C1CCN2CC1 | 4% (active)
O=c1c2ccccc2nc(/C=C/c2cccc3ccccc23)n1-c1ccc(Cl)cc1 | 78%
O=S1(=O)CC2(N3CCOCC3)CCCCC21 (stereo not given) | 84%
COc1ccc(-c2nc(CN3C(=O)CN=C(c4ccccc4)c4ccccc43)c(C)o2)cc1 | 84%
CN(C)C(=O)Oc1cccc2cccnc12 | 76%
Cc1cccc(-n2c(/C=C/c3cn(C)c4ccccc34)nc3ccccc3c2=O)c1 | 21% (active)
O=S1(=O)N(Cc2ccccc2)CCCN1Cc1cccc(Cl)c1 | 71%
O=C(Nc1ccc(Br)cc1C(=O)c1ccccc1)c1ccccc1 | -1% (active)
CC(C)(C)c1ccc(OCC(=O)Nc2ccc(Cl)cc2C(=O)c2ccccc2)cc1 | 70%
Cc1cc(-n2c(/C=C/c3cccs3)nc3ccccc3c2=O)ccc1Br | 104%
Cc1cccc(-c2nc(CN3C(=O)CN=C(c4ccccc4)c4ccccc43)c(C)o2)c1 | -2% (active)
Cn1c(=O)n(C)c2cc(CNCCc3ccccc3F)ccc21 | 68%
O=c1c2ccccc2nc(/C=C/c2ccccc2O)n1-c1ccc(Br)cc1 | 41% (active)
O=C(COc1ccccc1)N1CCN(CC(O)COc2ccccc2)CC1 (stereo not given) | 68%
COc1ccc(C2CC(=O)Oc3c2c(=O)oc2ccccc32)c(OC)c1OC (stereo not given) | 75%
CC(=O)OC1(c2ccccc2)CCN(C)C2CCCCC21 (stereo not given) | 91%
CC(=O)N(C1=NCCCS1)c1ccc(C)cc1 | 99%
O=c1cccc2n1CC1CC2CN(c2ncnc3c2cnn3-c2ccc(Cl)cc2)C1 (stereo not given) | 52%
Cc1oc(-c2ccccc2Cl)nc1CN1C(=O)CN=C(c2ccccc2)c2cc(Cl)ccc21 | 77%

SMILES | survival
Cc1n[nH]c(C)c1CCN | 80%
Cc1ccccc1-n1c(/C=C/c2ccc(O)cc2)nc2ccccc2c1=O | 35% (active)
OC1(c2ccc(F)cc2)CC2CCC(C1)N2Cc1nnnn1C1CCCCC1 (stereo not given) | 97%
COc1ccccc1NC(=O)N(Cc1ccc2c(c1)OCO2)C1CCN(Cc2ccccc2)CC1 | 88%
CCCSc1nc2ccccc2c(=O)n1-c1ccccc1OC | -2% (active)
Cc1ccc(Cn2cccc(C(=O)Nc3nc4ccc(C)cc4s3)c2=O)cc1 | 117%
COc1ccc(N=C2SCCCN2C)cc1 | 99%
CCCOc1ccc(C2SCC(=O)Nc3c2c(C)nn3-c2cccc(C)c2)cc1OC (stereo not given) | 41% (active)
Cc1[nH]c2c(C)cccc2c1CCN | 37% (active)
O=C(COc1ccccc1Cl)N1CCN(CCc2ccccn2)CC1 | 110%
COc1ccc(NC(=O)CN2C(=O)CN=C(c3ccccc3)c3ccccc32)c(OC)c1 | 99%
Cc1cccc(-n2nc(C)c3c2NC(=O)CSC3c2ccccc2Cl)c1 (stereo not given) | 43% (active)
Cc1ccccc1-n1c(/C=C/c2ccc(N(C)C)cc2)nc2ccccc2c1=O | 8% (active)
Cc1cccc(-n2c(-c3ccco3)nc3ccccc3c2=O)c1 | 94%
CC(C)c1ccc(OCC(=O)N2CCN(CCc3ccccn3)CC2)cc1 | 66%
Cc1cccc(-n2c(/C=C/c3cccc4ccccc34)nc3ccccc3c2=O)c1 | 94%
O=C(COc1ccccc1[N+](=O)[O-])N1CCN(CCc2ccncc2)CC1 | 90%
CN1CCN(c2csc3ccc(F)cc3c2=O)CC1 | 98%
CNC(=O)Oc1c(Cl)cc(Cl)cc1Cl | 96%
CCOC(=O)CC1=C(C(=O)OCC)C2(C(=O)N(C)c3ccccc32)C(C#N)=C(N)O1 (stereo not given) | 0% (active)
Cc1ccccc1-n1nc(C)c2c1NC(=O)CSC2c1ccc(N(C)C)cc1 (stereo not given) | 43% (active)
COc1ccc(C2(CN)CCOCC2)cc1 | 88%
COc1cccc(/C=C/c2nc3ccccc3c(=O)n2-c2ccc(Cl)cc2)c1OC | 88%
